Measured values published in PubChem BioAssay (NCATS).
Records with an inconclusive call do not appear. Unmarked numbers belong to inactive results. The source made the active and inactive calls. The call rests on the fitted dose curve; in most records, active means well fitted activation curve with a large enough effect; inconclusive means small, poorly fitted or top-dose-only effect; inactive means no such curve, though single readings can be large or run the other way.

molecular target: Cellular tumor antigen p53 (Homo sapiens) (UniProt P04637); assay: Primary qHTS for small molecule compounds that upregulate eGFP-tagged delta133p53alpha (in N-terminal) cells. (AID 2060322); settings: NCI-H358 eGFP-delta133p53alpha fluorescence, 24 h; activation: hits give high values; further: nearly all actives have a fitted effect of over 75% in size;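 on activation: series mostly up to about 56 µM; 0% = DMSO vehicle and 100% = reference activator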
Outline: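 NCI-H358 cells pre-induced 24 h with 10 ng/ml doxycycline to express N-terminal eGFP-delta133p53alpha, then dosed 24 h at 37C without doxycycline; fixed, Hoechst-stained, GFP intensity by laser scanning cytometry, normalized to DMSO (0%) and 57.5 uM 5-azacytidine (100%).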
Potency means the concentration at half of the fitted maximal effect.

Chain of Cellular tumor antigen p53 (Homo sapiens) (P04637 whole entry, looked up): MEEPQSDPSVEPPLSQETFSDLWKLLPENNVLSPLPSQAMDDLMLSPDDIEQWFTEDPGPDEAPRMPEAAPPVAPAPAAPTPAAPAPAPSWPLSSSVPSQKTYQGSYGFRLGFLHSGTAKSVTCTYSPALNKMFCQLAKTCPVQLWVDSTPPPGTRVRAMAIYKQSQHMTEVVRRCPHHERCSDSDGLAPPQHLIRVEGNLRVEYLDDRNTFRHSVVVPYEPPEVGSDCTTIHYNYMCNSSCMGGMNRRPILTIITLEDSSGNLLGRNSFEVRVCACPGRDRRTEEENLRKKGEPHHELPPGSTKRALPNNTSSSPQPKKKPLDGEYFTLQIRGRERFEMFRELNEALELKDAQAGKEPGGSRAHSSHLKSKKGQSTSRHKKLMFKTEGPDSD

| SMILES | activation [%] | Potency |
| --- | --- | --- |
| CC(/C=C/[C@]1(O)[C@@]2(C)CO[C@@]1(C)C[C@@H](O)C2)=C\C(=O)O[C@@H]1O[C@H](CO)[C@@H](O)[C@H](O)[C@H]1O | -16.8 |  |
| CC(C)c1nc(N(C)S(C)(=O)=O)nc(-c2ccc(F)cc2)c1/C=C/[C@@H](O)C[C@@H](O)CC(=O)O | -19 |  |
| CC1(C)CC[C@]2(C(=O)O)CC[C@]3(C)C(=CCC4[C@@]5(C)C[C@@H](O)[C@H](O)[C@](C)(CO)C5CC[C@]43C)[C@@H]2[C@@H]1O (stereo partly specified) | 12.5 |  |
| CC(=O)OC/C(=C/C(=O)O)CC[C@@H]1C(C=O)=CC[C@@H]2C(C)(C)CCC[C@@]12C | -32.8 |  |
| CC(=O)OC[C@@]12C(=O)C[C@@H](C)[C@]3(C[C@@H](c4ccoc4)OC3=O)[C@H]1CC[C@H](OC(C)=O)[C@]21CO1 | 27.5 |  |
| C=C1C(OC(C)=O)CCC2(C)CC3(OC)OC(=O)C(C)=C3CC12 (stereo unspecified) | 17.9 |  |
| CC(=O)O[C@@H]1CC[C@@]2(C)[C@H](CC[C@@H]3[C@@H]2C[C@H](OC(C)=O)[C@]2(C)[C@@H](C(C)=O)CC[C@@H]32)C1 | 5 |  |
| COC(=O)C1=CO[C@@H](O[C@@H]2O[C@H](CO)[C@@H](O)[C@H](O)[C@H]2O)[C@@H]2[C@@H](C(=O)OC)[C@@H](O)C(O)[C@H]12 (stereo partly specified) | -19.8 |  |
| CC[C@H](C)/C=C(C)/C=C/C1=CC2=C(Cl)C(=O)[C@](C)(O)[C@H](OC(C)=O)[C@H]2CO1 |  | 14.8 µM (active) |
| C=C1CC[C@@H]2[C@@](C)(CO[C@@H]3O[C@H](CO)[C@@H](O)[C@H](O)[C@H]3O)[C@H](O)CC[C@@]2(C)[C@@H]1CC/C(C)=C/CO[C@@H]1O[C@H](CO)[C@@H](O)[C@H](O)[C@H]1O | 23.2 |  |
| C[C@@H]1O[C@@H](O[C@H]2[C@H](OC(=O)[C@]34CCC(C)(C)C[C@H]3C3=CCC5[C@@]6(C)CC[C@H](O[C@@H]7O[C@H](CO[C@@H]8OC[C@H](O)[C@H](O)[C@H]8O)[C@@H](O)[C@H](O)[C@H]7O)C(C)(C)C6CC[C@@]5(C)[C@]3(C)C[C@H]4O)OC[C@@H](O)[C@@H]2O)[C@H](O)[C@H](O)[C@H]1O[C@@H]1OC[C@H](O)[C@H](O[C@@H]2OC[C@@H](O)[C@H](O)[C@H]2O)[C@H]1O (stereo partly specified) | 3.82 |  |
| CC(C)C(NC(=O)c1ccc2ccccc2n1)C(=O)NC(CC(=O)O)C(=O)COc1c(F)cccc1F (stereo unspecified) | 2.33 |  |
| C=C1CC23CC1(O)CCC2C1=CC2OC(=O)C(C)(C2O)C1C3C(=O)O (stereo unspecified) | 6.87 |  |
| CC1=C(C)C(=O)OC(C(C)C2CCC3C4C5OC5C5(O)CC(OC6OC(CO)C(OC7OC(C)C(O)C(O)C7O)C(O)C6O)CC(O)C5(C)C4CCC23C)C1 (stereo unspecified) | 3.57 |  |
| C/C1=C\CC[C@H](C)CCO[C@@H]2O[C@H](CO[C@@H]3OC[C@](O)(COC1=O)[C@H]3O)[C@@H](O)[C@H](O)[C@H]2O | 18.8 |  |
| CCOC(=O)C(CCc1ccccc1)NC(C)C(=O)N1Cc2ccccc2CC1C(=O)O (stereo unspecified) | -13.4 |  |

| SMILES | activation [%] | Potency |
| --- | --- | --- |
| O=C(CCCN1CCN(c2ccc(F)cc2)CC1)NC1c2ccccc2CSc2ccccc21 (stereo unspecified) | -15 |  |
| O=C(C[C@@H]1C(C(=O)O)=CO[C@@H](O[C@@H]2O[C@H](CO)[C@@H](O)[C@H](O)[C@H]2O)/C1=C\CO)OCCc1ccc(O)cc1 | 1.53 |  |
| O=C(O)C(O[C@@H]1O[C@H](CO[C@@H]2O[C@H](CO)[C@@H](O)[C@H](O)[C@H]2O)[C@@H](O)[C@H](O)[C@H]1O)c1ccccc1 (stereo partly specified) | -16 |  |
| CC(=O)O[C@H]1CC(C)(C)CC2[C@@]13[C@H](O)C[C@]1(C)[C@@]2(CCC2[C@@]4(C)CC[C@H](O[C@@H]5OC[C@H](O[C@@H]6O[C@H](CO)[C@@H](O)[C@H](O)[C@H]6O[C@@H]6OC[C@@H](O)[C@H](O)[C@H]6O)[C@H](O)[C@H]5O[C@@H]5O[C@H](CO)[C@@H](O)[C@H](O)[C@H]5O)C(C)(C)C4CC[C@]21C)O[C@@H]3O (stereo partly specified) | -7.63 |  |
| COc1ccc(/C=C/C(=O)O[C@@H]2[C@@H](OC(C)=O)[C@@H](OC(C)=O)[C@H](O[C@H]3[C@@H]4C=CO[C@@H](O[C@@H]5O[C@H](CO)[C@@H](O)[C@H](O)[C@H]5O)[C@@H]4[C@@]4(CO)O[C@@H]34)O[C@H]2C)cc1O | -16 |  |
| CCNc1nc(Nc2cc(F)c(C(=O)N3CCOCC3)cc2OC)ncc1C(F)(F)F | 10.7 |  |
| [N-]=[N+]=N[C@]1(CO)O[C@@H](n2ccc(=O)[nH]c2=O)[C@@H](O)[C@@H]1O | 7 |  |
| C[C@@H]1O[C@@H](O[C@H]2[C@H](O)[C@@H](O[C@@H]3O[C@H](CO)[C@H](O)[C@H](O)[C@H]3O)[C@H](O[C@H]3CC[C@@]4(C)C(CC[C@]5(C)C4CC=C4[C@@H]6CC(C)(C)CC[C@]6(C(=O)O[C@@H]6O[C@H](CO)[C@@H](O)[C@H](O)[C@H]6O)CC[C@]45C)C3(C)C)O[C@@H]2C(=O)O)[C@H](O)[C@H](O)[C@H]1O (stereo partly specified) | 5.34 |  |
| CCCCc1nc(C)c(CC(=S)N(C)C)c(=O)n1Cc1ccc(-c2ccccc2-c2nn[nH]n2)cc1 | 18.1 |  |
| CCC(C)C1NC(=O)C(Cc2ccccc2)NC(=O)C(CCCCCC(=O)C(O)CO)NC(=O)C2CCCCN2C1=O (stereo unspecified) | -9.92 |  |
| O=C1N(CC2CCCCN2)CCN1c1ccccc1 (stereo unspecified) | 5.73 |  |
| C[C@@H](Cc1cc2c(c(C(N)=O)c1)N(CCCO)CC2)NCCOc1ccccc1OCC(F)(F)F | 13.7 |  |
| O=C1OCC(c2ccccc2)=C1Cc1ccccc1 | -8.4 |  |
| Cc1cc(CNC(=O)c2cc(C(=O)NCc3ccc(F)c(C)c3)ncn2)ccc1F | 1.67 |  |
| CC1(C)CC[C@]2(C(=O)O)CC[C@]3(C)C(=CCC4[C@@]5(C)CC[C@H](O[C@@H]6O[C@H](CO)[C@@H](O)[C@H](O)[C@H]6O[C@@H]6O[C@H](CO)[C@@H](O)[C@H](O)[C@H]6O)[C@@](C)(CO)C5CC[C@]43C)[C@@H]2C1 (stereo partly specified) | 9.82 |  |
